Legend:
[1] = target: Serine/threonine-protein kinase SIK1 (Homo sapiens) (UniProt P57059); settings: at 10 µM
[2] = target: SRSF protein kinase 1 (Homo sapiens) (UniProt Q96SB4); settings: at 1 µM
[3] = target: SRSF protein kinase 1 (Homo sapiens) (UniProt Q96SB4); settings: at 10 µM
[4] = target: SRSF protein kinase 2 (Homo sapiens) (UniProt P78362); settings: at 1 µM
[5] = target: SRSF protein kinase 2 (Homo sapiens) (UniProt P78362); settings: at 10 µM
[6] = target: Serine/threonine-protein kinase 33 (Homo sapiens) (UniProt Q9BYT3); settings: at 1 µM
[7] = target: Serine/threonine-protein kinase 33 (Homo sapiens) (UniProt Q9BYT3); settings: at 10 µM
[8] = target: Serine/threonine-protein kinase PLK2 (Homo sapiens) (UniProt Q9NYY3); settings: at 1 µM
[9] = target: Serine/threonine-protein kinase PLK2 (Homo sapiens) (UniProt Q9NYY3); settings: at 10 µM
[10] = target: Tyrosine-protein kinase SYK (Homo sapiens) (UniProt P43405); settings: at 10 µM
[11] = target: T1, Mitogen-activated protein kinase kinase kinase 7 (Homo sapiens) (UniProt O43318); settings: at 1 µM
T1 sequence (whole entry): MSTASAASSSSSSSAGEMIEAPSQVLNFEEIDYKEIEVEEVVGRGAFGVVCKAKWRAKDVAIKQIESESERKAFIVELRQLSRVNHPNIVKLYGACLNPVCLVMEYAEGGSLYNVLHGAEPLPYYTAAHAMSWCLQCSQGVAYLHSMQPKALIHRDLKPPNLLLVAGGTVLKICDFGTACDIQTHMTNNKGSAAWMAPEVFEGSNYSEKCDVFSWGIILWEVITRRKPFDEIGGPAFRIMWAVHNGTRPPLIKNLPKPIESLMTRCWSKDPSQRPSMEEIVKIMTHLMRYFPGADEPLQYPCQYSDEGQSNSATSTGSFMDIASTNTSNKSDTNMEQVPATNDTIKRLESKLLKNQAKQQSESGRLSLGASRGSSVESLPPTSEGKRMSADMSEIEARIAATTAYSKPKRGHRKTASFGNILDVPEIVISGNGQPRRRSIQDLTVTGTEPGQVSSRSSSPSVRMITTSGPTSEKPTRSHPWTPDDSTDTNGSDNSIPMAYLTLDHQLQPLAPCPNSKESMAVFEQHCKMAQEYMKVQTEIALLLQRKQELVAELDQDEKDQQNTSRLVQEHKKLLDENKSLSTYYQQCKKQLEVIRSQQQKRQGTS

[12] = target: T1, Mitogen-activated protein kinase kinase kinase 7 (Homo sapiens); settings: at 10 µM
[13] = target: T2, Serine/threonine-protein kinase TAO1 (Homo sapiens) (UniProt Q7L7X3); settings: at 10 µM
T2 sequence (whole entry): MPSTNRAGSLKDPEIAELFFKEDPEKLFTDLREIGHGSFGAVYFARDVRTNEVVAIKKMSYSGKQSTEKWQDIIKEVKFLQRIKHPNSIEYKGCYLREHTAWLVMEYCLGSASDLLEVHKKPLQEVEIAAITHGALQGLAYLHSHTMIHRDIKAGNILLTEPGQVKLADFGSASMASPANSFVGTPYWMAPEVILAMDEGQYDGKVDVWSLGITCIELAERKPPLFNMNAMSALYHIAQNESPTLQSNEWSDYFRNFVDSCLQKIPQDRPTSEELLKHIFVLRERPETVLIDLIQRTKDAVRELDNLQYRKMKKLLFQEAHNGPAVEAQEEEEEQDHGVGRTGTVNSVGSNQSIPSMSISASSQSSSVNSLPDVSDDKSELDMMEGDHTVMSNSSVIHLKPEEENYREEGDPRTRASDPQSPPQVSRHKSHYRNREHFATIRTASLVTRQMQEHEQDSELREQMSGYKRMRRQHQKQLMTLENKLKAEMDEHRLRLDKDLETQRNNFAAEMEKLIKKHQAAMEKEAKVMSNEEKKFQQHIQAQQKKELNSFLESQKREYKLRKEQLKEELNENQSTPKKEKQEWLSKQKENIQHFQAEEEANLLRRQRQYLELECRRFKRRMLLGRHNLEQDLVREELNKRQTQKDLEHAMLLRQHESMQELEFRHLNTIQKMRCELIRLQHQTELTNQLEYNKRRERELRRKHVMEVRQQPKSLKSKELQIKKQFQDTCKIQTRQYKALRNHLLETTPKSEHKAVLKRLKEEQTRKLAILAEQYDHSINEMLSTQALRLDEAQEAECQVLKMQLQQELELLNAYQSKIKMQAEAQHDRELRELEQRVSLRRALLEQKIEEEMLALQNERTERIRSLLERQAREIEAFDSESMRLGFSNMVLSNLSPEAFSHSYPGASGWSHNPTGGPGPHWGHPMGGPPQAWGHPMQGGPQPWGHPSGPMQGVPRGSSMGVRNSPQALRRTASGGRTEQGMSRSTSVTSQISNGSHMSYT

[14] = target: T3, Serine/threonine-protein kinase TAO2 (Homo sapiens) (UniProt Q9UL54); settings: at 1 µM
T3 sequence (whole entry): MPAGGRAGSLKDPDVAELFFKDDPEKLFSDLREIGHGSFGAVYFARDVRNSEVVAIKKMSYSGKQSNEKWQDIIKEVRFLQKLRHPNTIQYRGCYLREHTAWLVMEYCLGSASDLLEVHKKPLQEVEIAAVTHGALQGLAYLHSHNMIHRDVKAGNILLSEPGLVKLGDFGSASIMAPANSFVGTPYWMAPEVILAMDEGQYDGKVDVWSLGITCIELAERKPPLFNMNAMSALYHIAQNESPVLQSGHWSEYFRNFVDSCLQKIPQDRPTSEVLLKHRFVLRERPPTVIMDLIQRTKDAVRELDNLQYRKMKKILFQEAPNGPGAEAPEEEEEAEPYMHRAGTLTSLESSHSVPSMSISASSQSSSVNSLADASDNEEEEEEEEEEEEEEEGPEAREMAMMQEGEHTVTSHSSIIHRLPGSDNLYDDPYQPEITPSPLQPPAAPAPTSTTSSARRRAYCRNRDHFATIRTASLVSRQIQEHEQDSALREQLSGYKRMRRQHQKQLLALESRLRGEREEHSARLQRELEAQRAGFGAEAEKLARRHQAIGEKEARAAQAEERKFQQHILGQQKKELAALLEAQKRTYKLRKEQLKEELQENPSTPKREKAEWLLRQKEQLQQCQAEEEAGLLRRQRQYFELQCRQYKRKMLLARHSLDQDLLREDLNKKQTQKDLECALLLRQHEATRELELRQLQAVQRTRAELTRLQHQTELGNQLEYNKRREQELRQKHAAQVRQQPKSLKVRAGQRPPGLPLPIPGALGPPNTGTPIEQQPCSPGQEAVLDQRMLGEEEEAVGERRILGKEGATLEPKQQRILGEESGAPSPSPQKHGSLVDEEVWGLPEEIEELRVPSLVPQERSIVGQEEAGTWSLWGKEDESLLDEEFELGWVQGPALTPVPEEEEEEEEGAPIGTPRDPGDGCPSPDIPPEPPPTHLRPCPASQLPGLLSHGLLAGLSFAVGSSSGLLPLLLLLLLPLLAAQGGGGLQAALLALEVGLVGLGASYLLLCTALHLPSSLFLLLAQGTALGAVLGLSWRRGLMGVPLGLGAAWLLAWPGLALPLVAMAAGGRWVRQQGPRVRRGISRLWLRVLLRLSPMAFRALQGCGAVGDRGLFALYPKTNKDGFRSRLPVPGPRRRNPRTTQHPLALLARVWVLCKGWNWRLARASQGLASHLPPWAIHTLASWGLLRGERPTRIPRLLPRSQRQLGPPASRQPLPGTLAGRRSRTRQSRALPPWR

[15] = target: T3, Serine/threonine-protein kinase TAO2 (Homo sapiens); settings: at 10 µM
[16] = target: T4, Serine/threonine-protein kinase TAO3 (Homo sapiens) (UniProt Q9H2K8); settings: at 1 µM
T4 sequence (whole entry): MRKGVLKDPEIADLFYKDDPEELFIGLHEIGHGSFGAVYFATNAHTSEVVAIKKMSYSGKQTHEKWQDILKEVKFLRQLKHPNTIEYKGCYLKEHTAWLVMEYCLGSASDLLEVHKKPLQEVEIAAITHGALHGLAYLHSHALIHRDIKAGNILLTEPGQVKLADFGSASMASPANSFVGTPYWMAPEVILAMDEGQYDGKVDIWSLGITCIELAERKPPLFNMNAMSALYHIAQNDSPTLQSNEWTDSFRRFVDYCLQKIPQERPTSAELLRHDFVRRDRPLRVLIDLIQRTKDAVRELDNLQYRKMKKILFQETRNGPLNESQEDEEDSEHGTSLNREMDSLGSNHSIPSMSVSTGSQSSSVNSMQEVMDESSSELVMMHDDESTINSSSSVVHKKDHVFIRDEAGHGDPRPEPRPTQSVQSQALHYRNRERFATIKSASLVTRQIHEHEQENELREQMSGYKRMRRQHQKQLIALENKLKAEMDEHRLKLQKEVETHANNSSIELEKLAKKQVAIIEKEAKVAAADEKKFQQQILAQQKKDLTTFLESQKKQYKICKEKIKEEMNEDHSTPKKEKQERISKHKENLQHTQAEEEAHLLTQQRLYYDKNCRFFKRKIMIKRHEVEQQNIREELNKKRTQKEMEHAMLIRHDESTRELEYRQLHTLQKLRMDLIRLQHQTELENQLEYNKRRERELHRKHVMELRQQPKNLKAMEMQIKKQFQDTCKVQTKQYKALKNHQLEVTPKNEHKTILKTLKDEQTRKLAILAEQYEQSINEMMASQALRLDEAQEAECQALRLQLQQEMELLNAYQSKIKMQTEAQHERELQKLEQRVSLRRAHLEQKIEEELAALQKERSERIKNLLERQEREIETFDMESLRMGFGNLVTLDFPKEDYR

[17] = target: T4, Serine/threonine-protein kinase TAO3 (Homo sapiens); settings: at 10 µM
[18] = target: T5, Serine/threonine-protein kinase TBK1 (Homo sapiens) (UniProt Q9UHD2); settings: at 1 µM
T5 sequence (whole entry): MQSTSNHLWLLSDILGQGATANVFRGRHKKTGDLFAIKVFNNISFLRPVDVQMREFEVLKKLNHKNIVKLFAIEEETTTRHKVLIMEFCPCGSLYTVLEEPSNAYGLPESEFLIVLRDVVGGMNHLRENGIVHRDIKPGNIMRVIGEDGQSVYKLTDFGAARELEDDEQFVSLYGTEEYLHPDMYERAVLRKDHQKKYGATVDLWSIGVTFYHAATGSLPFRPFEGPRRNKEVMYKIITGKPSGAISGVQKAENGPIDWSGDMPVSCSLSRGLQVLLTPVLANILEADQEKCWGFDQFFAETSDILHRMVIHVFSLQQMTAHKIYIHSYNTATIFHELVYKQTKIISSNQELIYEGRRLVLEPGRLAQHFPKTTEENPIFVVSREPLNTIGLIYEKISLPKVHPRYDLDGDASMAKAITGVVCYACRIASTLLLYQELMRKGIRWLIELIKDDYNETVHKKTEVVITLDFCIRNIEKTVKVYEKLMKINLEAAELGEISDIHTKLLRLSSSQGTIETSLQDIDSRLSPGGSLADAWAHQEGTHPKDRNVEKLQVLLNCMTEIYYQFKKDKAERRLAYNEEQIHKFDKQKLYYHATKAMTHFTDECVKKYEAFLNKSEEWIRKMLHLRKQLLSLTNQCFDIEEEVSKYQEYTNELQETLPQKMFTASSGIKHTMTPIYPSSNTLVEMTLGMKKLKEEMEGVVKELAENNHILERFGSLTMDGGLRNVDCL

[19] = target: Tyrosine-protein kinase SYK (Homo sapiens) (UniProt P43405); settings: at 1 µM
[20] = target: T2, Serine/threonine-protein kinase TAO1 (Homo sapiens); settings: at 1 µM

Chain of Serine/threonine-protein kinase SIK1 (Homo sapiens) (P57059 whole entry): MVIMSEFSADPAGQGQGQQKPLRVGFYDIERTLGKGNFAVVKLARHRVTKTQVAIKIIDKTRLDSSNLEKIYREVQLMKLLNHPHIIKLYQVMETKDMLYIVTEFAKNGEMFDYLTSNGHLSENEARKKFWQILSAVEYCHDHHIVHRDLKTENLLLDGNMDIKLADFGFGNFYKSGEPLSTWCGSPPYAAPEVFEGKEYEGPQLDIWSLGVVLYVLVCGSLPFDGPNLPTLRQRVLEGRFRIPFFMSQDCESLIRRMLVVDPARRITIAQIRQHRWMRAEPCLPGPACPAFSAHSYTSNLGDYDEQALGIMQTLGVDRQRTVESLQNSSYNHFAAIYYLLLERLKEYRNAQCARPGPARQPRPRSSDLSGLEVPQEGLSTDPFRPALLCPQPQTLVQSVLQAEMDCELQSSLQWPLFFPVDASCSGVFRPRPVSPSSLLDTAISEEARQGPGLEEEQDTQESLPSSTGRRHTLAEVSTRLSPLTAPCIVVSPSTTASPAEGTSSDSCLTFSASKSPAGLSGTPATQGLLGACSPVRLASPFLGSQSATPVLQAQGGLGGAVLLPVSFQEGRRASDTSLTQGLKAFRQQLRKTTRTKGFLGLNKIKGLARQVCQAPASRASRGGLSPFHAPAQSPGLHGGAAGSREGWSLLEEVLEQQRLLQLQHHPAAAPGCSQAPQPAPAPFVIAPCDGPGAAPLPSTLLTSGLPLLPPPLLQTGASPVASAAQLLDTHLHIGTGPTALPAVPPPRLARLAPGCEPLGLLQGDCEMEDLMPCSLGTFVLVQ
Chain of SRSF protein kinase 1 (Homo sapiens) (Q96SB4 whole entry): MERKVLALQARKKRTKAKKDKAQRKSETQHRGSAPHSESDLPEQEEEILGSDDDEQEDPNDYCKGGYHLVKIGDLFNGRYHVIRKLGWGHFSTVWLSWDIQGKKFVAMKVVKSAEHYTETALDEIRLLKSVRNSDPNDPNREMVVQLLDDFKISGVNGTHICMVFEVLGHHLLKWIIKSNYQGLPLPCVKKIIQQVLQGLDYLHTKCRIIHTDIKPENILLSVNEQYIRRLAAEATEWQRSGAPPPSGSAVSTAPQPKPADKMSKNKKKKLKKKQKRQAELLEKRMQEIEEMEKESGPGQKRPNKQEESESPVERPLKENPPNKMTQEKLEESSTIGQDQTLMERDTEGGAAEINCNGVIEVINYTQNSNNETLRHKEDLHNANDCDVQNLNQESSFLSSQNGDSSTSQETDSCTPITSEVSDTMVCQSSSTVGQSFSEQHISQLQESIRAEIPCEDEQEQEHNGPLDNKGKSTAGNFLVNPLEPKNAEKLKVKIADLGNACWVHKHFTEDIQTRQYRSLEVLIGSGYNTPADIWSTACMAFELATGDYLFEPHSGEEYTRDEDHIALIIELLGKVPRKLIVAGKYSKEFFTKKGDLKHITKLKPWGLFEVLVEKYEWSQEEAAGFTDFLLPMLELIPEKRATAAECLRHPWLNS
Chain of Serine/threonine-protein kinase PLK2 (Homo sapiens) (Q9NYY3 whole entry, looked up): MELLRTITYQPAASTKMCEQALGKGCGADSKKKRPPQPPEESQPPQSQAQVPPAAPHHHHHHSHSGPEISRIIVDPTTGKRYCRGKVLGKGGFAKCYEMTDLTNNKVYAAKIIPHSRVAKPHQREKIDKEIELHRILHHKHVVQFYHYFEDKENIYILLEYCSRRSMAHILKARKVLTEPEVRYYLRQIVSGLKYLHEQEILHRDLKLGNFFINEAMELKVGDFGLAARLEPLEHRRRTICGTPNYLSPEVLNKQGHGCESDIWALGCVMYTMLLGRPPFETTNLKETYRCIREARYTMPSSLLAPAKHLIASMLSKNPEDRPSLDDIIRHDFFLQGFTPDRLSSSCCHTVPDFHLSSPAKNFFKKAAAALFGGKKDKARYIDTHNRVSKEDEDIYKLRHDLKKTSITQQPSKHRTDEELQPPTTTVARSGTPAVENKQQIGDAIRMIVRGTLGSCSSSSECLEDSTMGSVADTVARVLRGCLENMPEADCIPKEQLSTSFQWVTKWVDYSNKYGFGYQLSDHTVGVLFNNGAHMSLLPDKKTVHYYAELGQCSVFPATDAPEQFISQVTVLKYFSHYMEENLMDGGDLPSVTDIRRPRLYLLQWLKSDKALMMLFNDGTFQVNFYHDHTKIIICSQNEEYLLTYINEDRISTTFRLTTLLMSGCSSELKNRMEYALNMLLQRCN
Chain of SRSF protein kinase 2 (Homo sapiens) (P78362 whole entry, looked up): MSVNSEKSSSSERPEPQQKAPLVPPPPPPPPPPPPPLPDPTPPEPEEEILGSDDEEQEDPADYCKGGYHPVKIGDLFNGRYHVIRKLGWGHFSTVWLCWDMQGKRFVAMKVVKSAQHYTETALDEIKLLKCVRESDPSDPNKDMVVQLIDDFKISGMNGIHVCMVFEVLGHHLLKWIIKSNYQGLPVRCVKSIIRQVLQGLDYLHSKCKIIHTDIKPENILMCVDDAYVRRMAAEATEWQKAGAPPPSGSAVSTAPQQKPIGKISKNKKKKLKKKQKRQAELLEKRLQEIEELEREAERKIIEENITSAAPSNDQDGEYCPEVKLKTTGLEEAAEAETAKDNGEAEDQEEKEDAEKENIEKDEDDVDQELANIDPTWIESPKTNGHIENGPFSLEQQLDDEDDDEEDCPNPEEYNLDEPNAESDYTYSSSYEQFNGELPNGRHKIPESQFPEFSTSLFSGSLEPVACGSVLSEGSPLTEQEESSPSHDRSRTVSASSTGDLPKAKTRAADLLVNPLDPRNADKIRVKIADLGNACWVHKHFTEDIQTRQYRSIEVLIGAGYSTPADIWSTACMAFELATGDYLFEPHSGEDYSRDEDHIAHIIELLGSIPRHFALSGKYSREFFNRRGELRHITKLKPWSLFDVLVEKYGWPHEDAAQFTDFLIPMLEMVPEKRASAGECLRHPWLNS
Chain of Serine/threonine-protein kinase 33 (Homo sapiens) (Q9BYT3 whole entry, looked up): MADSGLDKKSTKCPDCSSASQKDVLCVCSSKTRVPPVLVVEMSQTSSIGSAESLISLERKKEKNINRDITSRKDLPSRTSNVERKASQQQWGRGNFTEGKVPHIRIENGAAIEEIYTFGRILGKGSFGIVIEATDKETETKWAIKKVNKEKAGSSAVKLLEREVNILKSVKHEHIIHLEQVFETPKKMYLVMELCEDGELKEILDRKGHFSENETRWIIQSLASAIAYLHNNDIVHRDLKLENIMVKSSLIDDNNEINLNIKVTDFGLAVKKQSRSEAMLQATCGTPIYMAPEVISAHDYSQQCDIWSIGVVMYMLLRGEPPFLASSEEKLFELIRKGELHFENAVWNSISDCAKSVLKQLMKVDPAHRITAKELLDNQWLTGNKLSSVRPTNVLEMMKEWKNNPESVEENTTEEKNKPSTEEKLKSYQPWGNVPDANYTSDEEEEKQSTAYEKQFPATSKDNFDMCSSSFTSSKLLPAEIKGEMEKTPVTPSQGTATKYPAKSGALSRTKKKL

SMILES | residual activity [1] | residual activity [2] | residual activity [3] | residual activity [4] | residual activity [5] | residual activity [6] | residual activity [7] | residual activity [8] | residual activity [9] | residual activity [10] | residual activity [11] | residual activity [12] | residual activity [13] | residual activity [14] | residual activity [15] | residual activity [16] | residual activity [17] | residual activity [18] | residual activity [19] | residual activity [20]
O=c1cc(N2CCNCC2)oc2c(-c3ccccc3)cccc12 | 8% | 99% | 85% | 91% | 93% | 98% | 93% | 99% | 95% | 92% | 95% | 83% | 85% | 105% | 96% | 98% | 92% | 72% |  | 
CCCC(=O)Oc1ccc2[nH]c(C(=O)c3cc4ccccc4[nH]3)cc2c1 | 54% | 104% | 103% | 103% | 87% | 92% | 91% | 102% | 107% | 101% | 83% | 87% | 81% | 104% | 83% | 89% | 86% | 63% | 126% | 91%
NC(=O)Nc1sc(-c2ccc(F)cc2)cc1C(N)=O | 5% | 105% | 78% | 102% | 75% | 89% | 63% | 101% | 73% |  |  |  |  | 39% | 6% | 61% | 16% | 35% |  | 

From ChEMBL document CHEMBL2218924, “A broad activity screen in support of a chemogenomic map for kinase signalling research and drug discovery” (Biochem J, 2013)
